Compounds with a hit are over-represented: about 1.5% of the library has one in this group of screens.
INS promoter inh = TRM-6 insulin promoter activity inhibition; AID 1273; TRM-6 cells (human fetal islet line), insulin promoter-eGFP reporter, imaging; reporter expression induced with tamoxifen; inhibition, % at 2 µM; 0.9% of 130,000 active;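 active = inhibition above the mean plus 3 SD, with well images judged a real hit on visual review, cut at about 60% in these data, passing the limit was not always enough; inconclusive = inhibition over the cutoff but images rejected on review; inactive = inhibition not above the cutoff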
S1P4 agonist = human S1P4 receptor agonism. S1P4-expressing cell line, agonist reporter assay. activation, % at 4.98 µM. 0.35% of 220,000 active; in the data active = activation above about 11%;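 note: 0% = DMSO vehicle and 100% = reference agonist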
S1P3 antagonist = blocks the human S1P3 receptor | CHO S1P3 NFAT-BLA reporter, FRET fluorescence, antagonist mode | Q99500 | inhibition, % at 4.98 µM | 0.27% of 170,000 active | AID 485;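 active = inhibition above the plate cutoff, the mean inhibition of test wells on that plate plus 3 SD, cut at about 28% in these data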;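 note: cells challenged with S1P at its EC80 of 0.8 µM; blue over green emission ratio from cleaved BLA substrate after 4 h stimulation; 0% = S1P-stimulated wells and 100% = unstimulated DMSO-only wells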
Hsp70 act = switches on Hsp70 transcription; HeLa Hsp70 promoter luciferase reporter, luminescence; scaled: vehicle 0, proteasome-inhibitor control 100%; activation, % at 10 µM; 0.04% of 200,000 active; AID 1203;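 active = activation above the mean across all tested compounds plus 3 SD, cutoff set per campaign, cut at about 5.5% in these data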;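 note: 100% = MG132 at 30 µM as the positive control and 0% = DMSO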
Ins promoter up = MIN6 insulin promoter up-regulation. 0.3% of 190,000 active. AID 1625. MIN6 insulin promoter-GFP reporter, high-content imaging; stronger effect = higher value. z-score at 5 µM;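 active = z-score above 3 at 5 µM with at least 500 cells counted in the well; inconclusive = wells under 500 cells, flagged as cytotoxic or low count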
S1P4 antag = human S1P4 receptor antagonism. inhibition, % at 4.98 µM. O95977. S1P4-expressing cells, antagonist mode, reporter read-out. AID 1510. 0.26% of 220,000 active; in the data active = inhibition above about 29%;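 note: 0% = wells stimulated with agonist and 100% = vehicle wells without agonist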
S1P4 agonist cf = confirmation of human S1P4 receptor agonists; shares compounds with S1P4 agonist; S1P4 agonist cell-based reporter assay; activation, % at 4.98 µM; 7% of 740 active; AID 1523; in the data active = activation above about 12%;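 note: 0% = vehicle and 100% = full reference agonist response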
S1P1 agonist = human S1P1 agonism as S1P4 agonist counter-screen; S1P1 agonist cell-based assay, activation; AID 1563; activation, % at 4.98 µM; 4% of 740 active; shares compounds with S1P4 agonist; in the data active = activation above about 21%;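 note: 0% = vehicle wells and 100% = reference agonist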
Target sequence (P21453 whole entry, looked up): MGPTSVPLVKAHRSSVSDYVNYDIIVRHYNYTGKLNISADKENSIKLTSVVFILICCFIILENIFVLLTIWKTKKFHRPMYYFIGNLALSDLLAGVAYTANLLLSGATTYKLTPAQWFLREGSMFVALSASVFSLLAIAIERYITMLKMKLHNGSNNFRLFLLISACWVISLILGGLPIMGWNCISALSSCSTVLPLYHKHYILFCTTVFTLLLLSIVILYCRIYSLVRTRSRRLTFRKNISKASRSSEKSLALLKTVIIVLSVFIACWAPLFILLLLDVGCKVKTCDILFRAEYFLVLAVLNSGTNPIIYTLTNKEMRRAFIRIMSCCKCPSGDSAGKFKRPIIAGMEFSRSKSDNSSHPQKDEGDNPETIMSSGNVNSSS
* = called active by the depositor; u = inconclusive; x = not tested or not shown; ! = a repeat was not active.

SMILES	INS promoter inh	S1P4 agonist	S1P3 antagonist	Hsp70 act	Ins promoter up	S1P4 antag	S1P4 agonist cf	S1P1 agonist
CCOC(=O)c1sc(-c2ccccc2)cc1NC(=O)Nc1ccccc1	0.0	24.7*	-10.5	-0.1	-0.24	-0.9	-2.4	-4.8
COc1ccc(-c2cc(C(=O)N/N=C/c3ccc(OC)c(COCC(F)(F)C(F)F)c3)c3ccccc3n2)c(OC)c1	31.4	72.1*	x	-0.2	-0.33	-8.9	-2.1	-6.7
O=C(c1cnc2ccc(Cl)cc2c1Cl)N1CCOCC1	0.0	25.6*	-4.2	-0.2	0.31	-5.6	-1.3	-0.3
COC(=O)c1ccc(NC(=O)c2ccccc2)o1	41.2	24.8*	x	0.6	2.73	-7.4	-1.8	-4.8
COc1ccc(-c2cc(C(F)F)n3ncc(C(=O)N4CCCCC4)c3n2)cc1	-56.8	0.9	x	-0.2	0.31	5.0	x	x
Cn1c(O)c(C=Nc2ccc(N3CCOCC3)cc2)c(=O)n(C)c1=S	x	30.0*	-17.7	-0.1	0.1	11.8	-2.0	-1.0
O=C(c1ccc(CN2CCc3ccccc3C2)cc1)N1CCN(c2ccc(F)cc2)CC1	-14.8	0.9	x	-0.1	x	-0.7	x	x
CNS(=O)(=O)c1ccc(NC(=O)c2ccccn2)cc1	-53.9	70.3*	-7.0	-0.1	-0.04	8.7	-0.7	-2.9
COC(=O)/C(=C(/F)Sc1cc(C)c(O)c(C)c1)C(F)(F)F	-18.8	2.6	x	-0.3	x	-8.7	x	x
COc1ccc(NC(=O)c2cc(-c3ccccc3)nc3c2c(C)nn3-c2ccccc2)c(OC)c1	34.2	23.5*	-14.8	-0.1	0.18	-8.1	-1.8	0.6
Cc1cc(C(=O)COC(=O)c2ccc[nH]c2=O)c(C)n1-c1ccc(F)cc1	0.0	1.2	-4.1	-0.3	-0.2	-21.9	x	x
CN(Cc1cc(=O)n2ccsc2n1)c1ccccc1	x	1.7	-3.1	-0.4	x	3.4	x	x
c1ccc2sc(SCc3ccc(-c4nnco4)cc3)nc2c1	-9.7	1.1	-5.1	-0.3	-0.85	-10.5	x	x
O=C(CN1CCOCC1)Nc1scc2c1c(=O)oc1ccccc12	x	23.4*	-3.5	x	-0.11	5.5	-1.6	-6.1
CCc1nc(SCC#N)c(C#N)cc1C	x	23.4*	-9.9	-0.4	0.15	-9.6	0.5	4.3
Cn1cccc1Cc1nnc(SCC(=O)N2CCCCCC2)n1-c1ccc(F)cc1	x	-1.6	-17.4	-0.2	-0.12	-11.0	x	x
NS(=O)(=O)c1ccc(N2N=C(c3ccc(Br)cc3)CC2c2ccc(F)cc2)cc1 (stereo not given)	69.6	24.0*	x	-0.4	-1.34	-22.8	42.5*	112.1*
O=C(NC1CCN(Cc2ccccc2)CC1)c1cccc(S(=O)(=O)Nc2cc(C(F)(F)F)ccc2Cl)c1	7.7	24.7*	-3.8	-0.3	0.39	-23.9	-1.6	-1.7
COc1ccc(/C=C/C(=O)Nc2nonc2NC(C)=O)cc1	x	38.4*	-11.7	-0.3	0.05	-3.7	-1.3	3.0
CCN1CCN(c2cc(C)c3cc(NC(=O)c4cccs4)ccc3n2)CC1	x	55.8*	0.2	x	0.27	10.6	-3.0	-7.7
COc1ccc(-c2cnnn2-c2ccc(N)cc2)cc1OC	-150.0	-0.3	15.5	-0.2	-0.39	-14.7	x	x
Cc1cc(Nc2cccc(Cl)c2)n2ncnc2n1	0.0	2.4	-6.3	-0.2	0.08	-0.5	x	x
CCCCNC(=O)CC1S/C(=N/N=C/c2ccc(OC)cc2)NC1=O (stereo not given)	x	12.2*	-14.2	-0.3	-0.12	-4.5	-2.4	2.9
OC1CCCN(Cc2c3ccccc3cc3ccccc23)C1 (stereo not given)	8.6	14.8*	x	-0.1	-0.88	-10.9	-0.2	2.6
CCOC(=O)c1ccc(NC(=O)N2CCN(Cc3cccc(F)c3)CC2)cc1	-22.2	17.3*	1.2	-0.2	-0.42	7.2	-1.6	1.7
CC1=CC(C)(C)[N+](C)=CN1c1ccccc1	46.1	32.7*	-6.8	-0.1	-0.46	-7.5	-1.5	4.1
O=C(NC(Cc1ccccc1)C(=O)O)/C(=C/c1ccc([N+](=O)[O-])cc1)NC(=O)c1ccccc1Br (stereo not given)	14.3	0.9	7.1	-0.5	0.93	1.4	x	x

Screens deposited in PubChem BioAssay by several laboratories.
